Structures are written as SMILES. Where “and” joins values, the source holds several entries; their conditions need not be identical. Identical values can stand only once. Results filed as inconclusive are left out. Calls of active or inactive are those of the source. Rule for the calls, unless noted: active = hit-call score of the fitted dose curve at least 0.9, where 1 is the maximum; inactive = score below 0.9.

What is called AC50 is the concentration at which the activity in the assay is half-maximal.

In experiment [1] the target is human RAR-related Orphan Receptor gamma (RORg), RORC (gene 6097) (UniProt P51449). The experiment can be described thus: ATG_RORg_TRANS: Attagene TRANS-FACTORIAL HepG2 Assay for human RAR-related Orphan Receptor gamma (RORg) (AID 2283011; active = hit-call score of the fitted dose curve at least 0.9, where 1 is the maximum). The method, boiled down:
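Transient MRTU transfection of HepG2 (TRANS format, exogenous NR-Gal4 chimera). 24 h dosing. Total RNA → oligo(dT) RT → PCR → 6-FAM labelling → HpaI cut → CE. Gain vs DMSO.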

Experiment [2] addresses human Thyroid Receptor alpha (THRa1), THRA (gene 7067) (UniProt P10827). The experiment can be described thus: ATG_THRa1_TRANS: Attagene TRANS-FACTORIAL HepG2 Assay for human Thyroid Receptor alpha (THRa1) (AID 2283014; active = hit-call score of the fitted dose curve at least 0.9, where 1 is the maximum). An outline of the steps:
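Transient HepG2 transfection, NR-Gal4 chimera driving GAL4-UAS reporters; 24 h compound exposure; total RNA, oligo(dT) RT, PCR, fluorescent primer extension, capillary electrophoresis. Upward direction vs DMSO control.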

Experiment [3] in a line: BSK_3C_Vis: BioMAP Diversity Plus: 3C Assay for Morphology Visualization (AID 2283025).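 Note: fitted both ways so gain or loss versus DMSO counts.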 Conditions: primary human endothelial cells (HUVEC). An outline of the steps: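 Human umbilical vein endothelial cells in the 3C system were imaged by light microscopy 24 h after chemical dosing to record cell morphology. Activity was fitted bidirectionally against DMSO as negative control and baseline; the endpoint serves as a background control.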

Read-out in experiment [4]: Transforming growth factor beta 1 (TGFb1), TGFB1 (gene 7040)
The experiment is described as follows: BSK_BE3C_TGFb1: BioMAP Diversity Plus: BE3C Assay for Transforming growth factor beta 1 (TGFb1) Biomarker Activity (AID 2283036). Conditions: primary human bronchial epithelial cells; actives raise or lower the signal. The method, boiled down:
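Human primary bronchial epithelial cells (BE3C system) were dosed with chemical and TGF-b1 levels measured by ELISA at 24 h. Activity was fitted bidirectionally relative to DMSO negative control as baseline.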

Read-out in experiment [5]: Transforming growth factor beta 1 (TGFb1), TGFB1 (gene 7040)
The experiment is described as follows: BSK_KF3CT_TGFb1: BioMAP Diversity Plus: KF3CT Assay for Transforming growth factor beta 1 (TGFb1) Biomarker Activity (AID 2283072). Conditions: primary human keratinocytes with fibroblasts; actives raise or lower the signal. The method, boiled down:
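Human keratinocyte plus foreskin fibroblast primary co-culture, dosed with chemical for 24 h. TGF-b1 quantified by ELISA. Activity fitted bidirectionally against DMSO negative control as baseline.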

Read-out in experiment [6]: E-selectin (Homo sapiens) (UniProt P16581)
The experiment is described as follows: BSK_LPS_Eselectin: BioMAP Diversity Plus: LPS Assay for Eselectin Biomarker Activity (AID 2283077). To be noted: primary human HUVEC with PBMC; actives raise or lower the signal. The method, boiled down:
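ELISA readout of E-selectin, 24 h post-dose, HUVEC + PBMC co-culture (LPS system). Gain or loss of signal vs DMSO baseline, bidirectional fit.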

A short description of experiment [7]: BSK_LPS_SRB: Viability Assessment in the BioMAP Diversity Plus: LPS Assay (AID 2283079).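 Note: total protein by sulforhodamine B absorbance as a cytotoxicity measure; measured one day after compound addition; fitted in both directions against DMSO so loss or gain of signal counts.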 Conditions: primary human HUVEC with PBMC. An outline of the steps: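 HUVEC + PBMC co-culture, LPS-stimulated; compound 24 h. 10% TCA fix, 0.1% SRB stain, A560. Bidirectional fit vs DMSO.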
Read-out in experiment [8]: Monocyte Chemoattractant Protein-1 (MCP1), CCL2 (gene 6347)
The experiment can be described thus: BSK_LPS_MCP1: BioMAP Diversity Plus: LPS Assay for Monocyte Chemoattractant Protein-1 (MCP1) Biomarker Activity (AID 2283081).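 For AC50: secreted MCP-1 protein quantified by ELISA in culture supernatant.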 Conditions: primary human HUVEC with PBMC; actives raise or lower the signal. The method, boiled down:
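ELISA read-out of MCP-1 after 24 h chemical dosing of a human umbilical vein endothelial cell/peripheral blood mononuclear cell co-culture stimulated with LPS. Gain or loss of signal fitted relative to DMSO controls.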

Read-out in experiment [9]: Macrophage colony-stimulating factor (MCSF), CSF1 (gene 1435)
The experiment can be described thus: BSK_LPS_MCSF: BioMAP Diversity Plus: LPS Assay for Macrophage colony-stimulating factor (MCSF) Biomarker Activity (AID 2283083). To be noted: primary human HUVEC with PBMC; actives raise or lower the signal. An outline of the steps:
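HUVEC + PBMC co-culture (human primary), 24 h post-dose; M-CSF by ELISA; gain/loss of signal fitted bidirectionally vs DMSO baseline.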

Read-out in experiment [10]: Tissue Factor, F3 (gene 2152)
The experiment is described as follows: BSK_LPS_TissueFactor: BioMAP Diversity Plus: LPS Assay for Tissue Factor Biomarker Activity (AID 2283084). To be noted: primary human HUVEC with PBMC; actives raise or lower the signal. The method, boiled down:
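HUVEC/PBMC co-culture, LPS-activated; CD142 ELISA read 24 h post-dose; bidirectional curve fit vs DMSO negative control.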

Read-out in experiment [11]: Vascular cell adhesion molecule 1 (VCAM1), VCAM1 (gene 7412)
The experiment is described as follows: BSK_LPS_VCAM1: BioMAP Diversity Plus: LPS Assay for Vascular cell adhesion molecule 1 (VCAM1) Biomarker Activity (AID 2283086). Conditions: primary human HUVEC with PBMC; actives raise or lower the signal. The method, boiled down:
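Human umbilical vein endothelial cells co-cultured with peripheral blood mononuclear cells under LPS stimulation were exposed to test chemical for 24 h. VCAM-1 levels were then measured by ELISA, with bidirectional curve fitting relative to DMSO as negative control and baseline.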

Read-out in experiment [12]: CD38, CD38 (gene 952)
The experiment is described as follows: BSK_SAg_CD38: BioMAP Diversity Plus: SAg Assay for CD38 Biomarker Activity (AID 2283087). To be noted: primary human HUVEC with PBMC; actives raise or lower the signal. An outline of the steps:
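Fluorescence ELISA of cell-surface CD38 served as the read-out, with either increase or decrease fitted against DMSO controls. Cells were a human umbilical vein endothelium plus PBMC co-culture under SEB/TSST-1 stimulation, measured 24 h after dosing.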

Read-out in experiment [13]: CD40, CD40 (gene 958)
The experiment can be described thus: BSK_SAg_CD40: BioMAP Diversity Plus: SAg Assay for CD40 Biomarker Activity (AID 2283088). Conditions: primary human HUVEC with PBMC; actives raise or lower the signal. The method, boiled down:
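HUVEC/PBMC co-culture, 24 h post-dose; CD40 by ELISA, fluorescence intensity; bidirectional fit vs DMSO negative control.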

Read-out in experiment [14]: CD69, CD69 (gene 969)
The experiment can be described thus: BSK_SAg_CD69: BioMAP Diversity Plus: SAg Assay for CD69 Biomarker Activity (AID 2283089).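 For AC50: cell surface CD69 protein quantified by ELISA with fluorescence detection.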 Conditions: primary human HUVEC with PBMC; actives raise or lower the signal. An outline of the steps:
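Primary human vascular co-culture (umbilical vein endothelium with peripheral blood mononuclear cells) exposed to test chemical for 24 h. CD69 levels quantified by fluorescence ELISA; DMSO served as negative control for bidirectional fitting.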

Read-out in experiment [15]: E-selectin (Homo sapiens) (UniProt P16581)
The experiment is described as follows: BSK_SAg_Eselectin: BioMAP Diversity Plus: SAg Assay for Eselectin Biomarker Activity (AID 2283091). To be noted: primary human HUVEC with PBMC; actives raise or lower the signal. The method, boiled down:
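E-selectin ELISA readout at 24 h post-dosing in human umbilical vein endothelial cell/PBMC co-culture; gain or loss of signal fitted relative to DMSO baseline.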

Read-out in experiment [16]: Monokine induced gamma interferon (MIG), CXCL9 (gene 4283)
The experiment can be described thus: BSK_SAg_MIG: BioMAP Diversity Plus: SAg Assay for Monokine induced gamma interferon (MIG) Biomarker Activity (AID 2283092). To be noted: primary human HUVEC with PBMC; actives raise or lower the signal. The method, boiled down:
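Endothelial cells and PBMC were co-cultured, exposed to test chemicals, and sampled 24 h later. MIG was measured by ELISA, and responses were fitted in both directions relative to DMSO.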

Read-out in experiment [17]: Interleukin-8 (IL8), CXCL8 (gene 3576)
The experiment can be described thus: BSK_SAg_IL8: BioMAP Diversity Plus: SAg Assay for Interleukin-8 (IL8) Biomarker Activity (AID 2283094). To be noted: primary human HUVEC with PBMC; actives raise or lower the signal. The method, boiled down:
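Human umbilical vein endothelial cells co-cultured with peripheral blood mononuclear cells; IL-8 measured by ELISA 24 h after chemical dosing. Bidirectional concentration-response fitting used DMSO as negative control and activity baseline.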

The nature of experiment [18]: BSK_SAg_Proliferation: Cell Proliferation Assessment in the BioMAP Diversity Plus: SAg Assay (AID 2283095).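 Note: relative cell number as total protein by SRB absorbance in sub-confluent culture.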 To be noted: primary human HUVEC with PBMC. The method, boiled down:
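Human umbilical vein endothelial cells co-cultured with peripheral blood mononuclear cells; total protein measured by sulforhodamine B staining (0.1% SRB after 10% TCA fixation), absorbance at 560 nm, at 96 h. Bidirectional fit against DMSO baseline.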

Experiment [19] in a line: BSK_SAg_SRB: Viability Assessment in the BioMAP Diversity Plus: SAg Assay (AID 2283096).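 Note: cells read one day after compound addition; hits may be either gain or loss of signal compared with DMSO.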 To be noted: primary human HUVEC with PBMC. The method, boiled down: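 Human umbilical vein endothelial cells co-cultured with PBMC, read 24 h after compound dosing. Total protein measured by sulforhodamine B staining (0.1% SRB after 10% TCA fixation, absorbance 560 nm); bidirectional fit versus DMSO baseline.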

Experiment [20] addresses Estrogen receptor (Homo sapiens) (UniProt P03372). The experiment is described as follows: ATG_ERa_TRANS: Attagene TRANS-FACTORIAL HepG2 Assay for human Estrogen Receptor alpha (ERa) (AID 2282970; active = hit-call score of the fitted dose curve at least 0.9, where 1 is the maximum). Conditions: HepG2 Attagene TRANS ERa GAL4 reporter, mRNA. An outline of the steps:
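After 24 h of compound treatment, RNA from HepG2 cells bearing transfected GAL4-UAS reporter constructs is converted to cDNA, amplified and fluorescently labelled. Capillary electrophoresis resolves the ERa-linked reporter; DMSO serves as negative control.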

Chain of human RAR-related Orphan Receptor gamma (RORg), RORC (gene 6097) (P51449 whole entry, looked up, the tested form may be a part): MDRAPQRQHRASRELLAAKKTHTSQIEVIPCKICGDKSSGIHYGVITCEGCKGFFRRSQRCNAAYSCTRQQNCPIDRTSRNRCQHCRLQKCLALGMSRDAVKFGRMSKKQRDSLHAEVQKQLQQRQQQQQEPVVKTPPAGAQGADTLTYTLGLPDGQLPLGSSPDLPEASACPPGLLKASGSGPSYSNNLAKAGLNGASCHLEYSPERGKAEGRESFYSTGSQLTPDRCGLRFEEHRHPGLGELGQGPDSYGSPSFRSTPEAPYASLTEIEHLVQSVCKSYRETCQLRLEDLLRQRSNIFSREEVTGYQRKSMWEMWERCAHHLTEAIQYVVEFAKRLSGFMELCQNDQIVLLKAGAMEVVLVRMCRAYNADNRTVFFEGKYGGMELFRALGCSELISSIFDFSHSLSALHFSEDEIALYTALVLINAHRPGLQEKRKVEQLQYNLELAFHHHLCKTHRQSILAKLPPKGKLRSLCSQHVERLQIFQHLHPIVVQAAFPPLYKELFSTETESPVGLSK
Chain of human Thyroid Receptor alpha (THRa1), THRA (gene 7067) (P10827 whole entry, looked up, the tested form may be a part): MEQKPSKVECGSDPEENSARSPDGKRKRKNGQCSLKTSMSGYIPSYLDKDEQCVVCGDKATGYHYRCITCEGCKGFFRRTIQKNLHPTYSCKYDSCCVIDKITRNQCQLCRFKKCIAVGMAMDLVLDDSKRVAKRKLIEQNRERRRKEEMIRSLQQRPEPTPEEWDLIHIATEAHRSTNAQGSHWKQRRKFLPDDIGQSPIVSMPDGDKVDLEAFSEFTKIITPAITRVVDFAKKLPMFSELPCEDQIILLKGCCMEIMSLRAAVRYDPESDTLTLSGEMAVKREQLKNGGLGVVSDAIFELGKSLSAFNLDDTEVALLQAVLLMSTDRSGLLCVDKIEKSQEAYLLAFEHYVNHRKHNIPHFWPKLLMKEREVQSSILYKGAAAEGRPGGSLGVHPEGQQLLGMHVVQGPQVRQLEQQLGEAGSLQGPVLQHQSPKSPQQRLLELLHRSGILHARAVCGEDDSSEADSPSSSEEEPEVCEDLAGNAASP
Chain of E-selectin (Homo sapiens) (P16581 whole entry, looked up): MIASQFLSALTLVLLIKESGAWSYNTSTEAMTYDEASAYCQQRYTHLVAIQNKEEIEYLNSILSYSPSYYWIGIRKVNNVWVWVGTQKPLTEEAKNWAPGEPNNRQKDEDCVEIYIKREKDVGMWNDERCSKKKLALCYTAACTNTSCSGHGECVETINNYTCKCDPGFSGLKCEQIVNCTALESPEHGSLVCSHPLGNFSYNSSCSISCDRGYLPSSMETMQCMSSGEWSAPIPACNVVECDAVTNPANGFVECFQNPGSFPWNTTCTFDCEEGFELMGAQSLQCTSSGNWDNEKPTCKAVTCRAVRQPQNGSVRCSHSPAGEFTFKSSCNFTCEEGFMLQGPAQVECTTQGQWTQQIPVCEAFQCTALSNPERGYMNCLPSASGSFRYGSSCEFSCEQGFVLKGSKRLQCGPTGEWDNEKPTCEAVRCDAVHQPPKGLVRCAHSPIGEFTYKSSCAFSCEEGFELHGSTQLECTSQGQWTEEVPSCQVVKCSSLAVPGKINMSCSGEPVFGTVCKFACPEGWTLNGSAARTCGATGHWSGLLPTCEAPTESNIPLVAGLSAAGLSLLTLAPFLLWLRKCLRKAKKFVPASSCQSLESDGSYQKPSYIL
Chain of Estrogen receptor (Homo sapiens) (P03372 whole entry, looked up, the tested form may be a part): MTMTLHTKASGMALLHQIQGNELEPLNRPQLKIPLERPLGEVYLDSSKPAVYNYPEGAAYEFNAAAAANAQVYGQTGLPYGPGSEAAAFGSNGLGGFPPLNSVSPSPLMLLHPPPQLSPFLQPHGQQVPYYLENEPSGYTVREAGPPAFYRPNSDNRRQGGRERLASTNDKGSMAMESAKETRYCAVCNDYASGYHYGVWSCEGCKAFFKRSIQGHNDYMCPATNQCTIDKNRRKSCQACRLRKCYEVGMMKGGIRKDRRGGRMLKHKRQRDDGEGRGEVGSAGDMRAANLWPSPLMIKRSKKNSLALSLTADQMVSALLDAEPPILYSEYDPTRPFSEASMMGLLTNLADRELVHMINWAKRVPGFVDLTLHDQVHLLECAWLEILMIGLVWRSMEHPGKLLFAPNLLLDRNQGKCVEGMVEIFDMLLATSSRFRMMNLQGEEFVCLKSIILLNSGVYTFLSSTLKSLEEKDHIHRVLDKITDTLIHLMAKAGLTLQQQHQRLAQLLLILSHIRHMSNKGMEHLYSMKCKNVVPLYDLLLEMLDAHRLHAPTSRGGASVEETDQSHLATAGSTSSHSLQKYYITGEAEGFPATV

Turning to `N#CCCCCC#N`, the molecule was classed as inactive in [1], in experiment [2], in experiment [3], in [4], in [5] and in [6]. For the same molecule, the outcome in experiment [7], in experiment [8], in experiment [9], in experiment [10], in experiment [11] and in [12] was inactive. In addition, the outcome in experiment [13], in experiment [14], in [15], in experiment [16], in experiment [17] and in experiment [18] was inactive. In addition, in experiment [19], the outcome was inactive.
`Oc1ccc(C2(c3ccc(O)cc3)c3ccccc3-c3ccccc32)cc1`: the result in experiment [20] was inactive. In addition, the AC50 in [6] is 31.6 µM (active) and 33.9 µM (active); in [7] it was 13.7 µM (active) and 14.4 µM (active); in experiment [8], 16.5 µM (active) and 14.2 µM (active); in experiment [9] it was 33.9 µM (active) and 33.6 µM (active); in [10], 32 µM (active) and 29.5 µM (active); in experiment [11] it was 15.9 µM (active) and 22 µM (active). Also, the AC50 was 8.99 µM (active) and 9.75 µM (active) in experiment [12]; 11.7 µM (active) and 12.5 µM (active) in [13]; 10.6 µM (active) and 9.45 µM (active) in [14]; 10.2 µM (active) and 7.86 µM (active) in experiment [15]; 12.4 µM (active) and 11.5 µM (active) in [16]; 8.55 µM (active) and 9.2 µM (active) in [17]. In addition, the AC50 in experiment [18] was 9.89 µM (active) and 9.81 µM (active); in experiment [19], 15.9 µM (active) and 15.6 µM (active).
As to `CCCC=NO`, the call in experiment [20], in experiment [1] and in [2] was inactive.
In the case of `Nc1ccccc1C(=O)OCCc1ccccc1`, the molecule was classed as inactive in experiment [1].
Consider `O=[N+]([O-])C=Cc1ccccc1`, for which the outcome in [1] and in experiment [2] was inactive. Further, the half-maximal activity concentration (AC50) is 8.8 µM (active) in [3]; 5.17 µM (active) in experiment [4]; 3.05 µM (active) in experiment [5]; 15.3 µM (active) in [6]; 11 µM (active) in experiment [7]; 10.3 µM (active) in experiment [8]. Further, the AC50 in experiment [9] was 10.8 µM (active); in experiment [10], 10.7 µM (active); in [11], 8.21 µM (active); in experiment [12], 24.9 µM (active); in experiment [13], 20 µM (active); in [14], 20 µM (active). Also, the AC50 in [15] was 20 µM (active); in [16], 20 µM (active); in [17], 11.3 µM (active); in experiment [18], 3.07 µM (active); in experiment [19] it was 12.6 µM (active).
As to `CC(C)(c1cc(Cl)c(O)c(Cl)c1)c1cc(Cl)c(O)c(Cl)c1`, the call in [2] and in [4] was inactive. Also, the AC50 in experiment [3] is 39.6 µM (active); in [5], 5.27 µM (active); in experiment [7], 31.7 µM (active); in experiment [8] it was 31.3 µM (active); in experiment [9] it was 17.2 µM (active); in [10] it was 31.3 µM (active). Moreover, the concentration at half-maximal activity (AC50) in experiment [11] is 29.8 µM (active); in experiment [12], 26.6 µM (active); in experiment [14], 26.3 µM (active); in [15] it was 23.5 µM (active); in experiment [17], 31 µM (active); in experiment [18], 25.9 µM (active).
